# Experimental data: PubChem BioAssay (NCI)
# The panel holds about 83,000 compounds, 20% with a hit somewhere; the sample as a whole holds those more often.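 Results are percent growth after 48 hours of single-concentration exposure. 100 means growth as in untreated cells, lower positive values show inhibition; negative values down to -100 show cell death.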 Values without a mark were called inactive. Activity calls are given as the source filed them. The calls were made as follows: active = growth percent below 10; inactive = the rest.
# How the values were obtained:
# Experiment in all cases: NCI-60 one-dose screen, 48 h (100 = growth as untreated, 0 = no growth, -100 = all killed)
# Details in all cases: 10 µM unless noted
# DU-145 prostate = test system: DU-145 prostate
# K-562 leukemia = test system: K-562 leukemia
# MALME-3M melanoma = test system: MALME-3M melanoma
# MDA-MB-231 breast = test system: MDA-MB-231 breast
# RXF 393 renal = test system: RXF 393 renal
# SF-268 CNS = test system: SF-268 CNS
# SF-295 CNS = test system: SF-295 CNS
# SF-539 CNS = test system: SF-539 CNS
# UACC-257 melanoma = test system: UACC-257 melanoma
# M14 melanoma = test system: M14 melanoma
# HCT-15 colon = test system: HCT-15 colon
# SNB-75 CNS = test system: SNB-75 CNS
# SNB-19 CNS = test system: SNB-19 CNS
# U251 CNS = test system: U251 CNS
# PC-3 prostate = test system: PC-3 prostate
# SK-MEL-5 melanoma = test system: SK-MEL-5 melanoma
# UACC-62 melanoma = test system: UACC-62 melanoma
# LOX IMVI melanoma = test system: LOX IMVI melanoma
# SK-MEL-28 melanoma = test system: SK-MEL-28 melanoma
# HT29 colon = test system: HT29 colon
Compound,growth (DU-145 prostate) [%],growth (K-562 leukemia),growth (MALME-3M melanoma),growth (MDA-MB-231 breast),growth (RXF 393 renal),growth (SF-268 CNS) [%],growth (SF-295 CNS),growth (SF-539 CNS),growth (UACC-257 melanoma),growth (M14 melanoma),growth (HCT-15 colon),growth (SNB-75 CNS),growth (SNB-19 CNS) [%],growth (U251 CNS),growth (PC-3 prostate),growth (SK-MEL-5 melanoma),growth (UACC-62 melanoma),growth (LOX IMVI melanoma),growth (SK-MEL-28 melanoma),growth (HT29 colon) [%]
CCSc1oc(C)nc1[P+](c1ccccc1)(c1ccccc1)c1ccccc1,29.5,19.8%,31.1%,49.1%,50.9%,25,35.1%,59.1%,11.8%,33.1%,92.1%,35.1%,19.3,20.2%,19.6%,1.8% (active),28.7%,25.7%,65.5%,
Cc1ccc(C(=O)c2ccc(CC(=O)N=Nc3c(O)[nH]c4ccc(Br)cc34)n2C)cc1,97.8,83.5%,111%,88.4%,87%,87.7,99.1%,92.4%,105%,91.3%,96.7%,84%,89,92.6%,89.3%,95.9%,94.6%,88.9%,102%,
Cc1c(Cl)cccc1C(=O)Nc1nc2c(s1)CN(C(=O)c1ccc(C(F)(F)F)cc1)CC2,15.7,10.3%,44.6%,34.4%,21.9%,38.4,25.1%,-24.5% (active),63.7%,10.2%,15%,6.65% (active),,17.7%,7.45% (active),8.01% (active),37.6%,20.2%,59.1%,
CCOC(=O)c1c(C)nc2ccccc2c1/C=C/c1cccs1,95.5,50.3%,112%,82.7%,93.8%,89.4,65.6%,93.2%,91.8%,93.4%,58.6%,80.1%,83.5,81.2%,60.4%,21%,50.7%,73.1%,106%,
O=C1c2ccccc2C(=O)C1c1ccc(Br)cc1,118,104%,88.8%,89.4%,121%,113,90.5%,104%,110%,109%,92.7%,,,95.8%,97.9%,107%,98.3%,88.9%,98%,101
CC(=O)O[C@H]1C[C@@H]2C(C)(C)C(=O)CC[C@@]2(C)c2ccc(C(C)C)cc21,102,104%,109%,104%,121%,95.8,100%,110%,107%,104%,105%,100%,102,97.7%,100%,103%,101%,105%,121%,
CNCc1cccc2c1OCCOCCOCCNS(=O)(=O)c1ccc(cc1)-c1cnc(N)c(n1)C(=O)N2,21.1,9.35% (active),29.9%,30.4%,-11.5% (active),35.7,70.3%,7.45% (active),61.3%,26%,89.8%,65.4%,18.2,14.1%,20.1%,77%,23.2%,2.85% (active),51%,
OCCNCCNC(Cc1ccc(Cl)cc1)c1ccccc1 (configuration not stated),99.7,88.5%,107%,75.7%,84.5%,88.8,92.2%,72.9%,104%,90.5%,93.3%,72.8%,96.9,94.2%,55.3%,95.2%,59.7%,83.8%,81.5%,
O=C(CCCCCCN1CC(=O)N2[C@H](c3ccc(Br)cc3)c3[nH]c4ccccc4c3C[C@@H]2C1=O)NO,57.5,14.7%,20.4%,43.7%,42.4%,71.4,67.2%,43.7%,34.9%,46.6%,103%,31.9%,57.1,42.6%,39.1%,26%,13.8%,12.3%,33.9%,
O=[N+]([O-])c1ccc(-c2cn3nc(-c4c[nH]c5ccccc45)sc3n2)cc1,110,84.1%,89.5%,94%,108%,108,102%,105%,95.3%,97%,86%,96.4%,93.4,96.9%,93.7%,91.2%,84.2%,94.7%,111%,
CC1(C)N=C(N)N=C(N)N1c1cccc(CCc2ccccc2)c1,37.3,23.1%,79.1%,68.9%,78.5%,32.4,41.9%,23%,39.3%,55.4%,85.8%,63%,31.3,38.1%,34.6%,12%,24.7%,24%,46.3%,
Cc1cccc(-c2nc(Nc3ccc4ncsc4c3)c3ccccc3n2)n1,90.6,28.5%,102%,101%,78.8%,98,88.7%,98.1%,81.4%,64%,70.7%,,102,77%,14.7%,,80.8%,93.2%,98.2%,43.1
CN1CCN(CC(=O)Nc2ccc3ncnc(Nc4ccc(Oc5cccc(C(F)(F)F)c5)c(Cl)c4)c3c2)CC1,23.9,-27.3% (active),-77.1% (active),-58.1% (active),-78.6% (active),11.3,-44.7% (active),-84.5% (active),-56.1% (active),-86.5% (active),-12.2% (active),68.8%,28.5,0.145% (active),42.9%,-58% (active),-28.8% (active),-94.6% (active),-89% (active),
COCCn1cc(-c2csc(-c3c[nH]c4ccc(Br)cc34)n2)c2cccnc21,46.7,0.0972% (active),53.1%,4.45% (active),58.9%,44.3,17.7%,45.5%,28.9%,14.3%,13.1%,39.7%,55.6,36.5%,16%,19.9%,44.7%,-10.7% (active),52.3%,
CC1CCN(C(=S)SCC(=O)NC(=O)c2ccccc2)CC1,107,97.1%,95.5%,117%,136%,100,105%,99.2%,102%,109%,109%,96.5%,111,106%,102%,113%,106%,96.9%,111%,
